The panel holds about 83,000 compounds, 20% with a hit somewhere; the sample as a whole holds those more often.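 Single-dose data. Exposure time 48 hours. Values below 10 considered active.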 Unmarked numbers belong to inactive results. Calls of active or inactive are those of the source.
Tested on: K-562 leukemia
Test: NCI-60 one-dose screen, 48 h (100 = growth as untreated, 0 = no growth, -100 = all killed)
Details: 10 µM unless noted

| SMILES | growth |
| --- | --- |
| O=C(COc1cccc(/C=C2\COc3ccc(Cl)cc3C2=O)c1)c1ccc(Cl)cc1 | 13.1% |
| Cc1cc(Nc2ccc(C)c(Cl)c2)n2nc(C(F)(F)F)nc2n1 | 54.8% |
| O=C(Oc1cccnc1)c1ccsc1Nc1ccnc(C(F)(F)F)c1 | 25.7% |
| OC(c1cc2cc(Cl)c(Cl)cc2c2cc(C(F)(F)F)ccc12)C1CCCCN1 (stereo not drawn) | -63.5% (active) |
| CCOc1nc(-c2ccccc2)cc2c(O)c(C(=O)O)[nH]c(=O)c12 | 112% |
| COc1ccc(Nc2cc(C)nc(N3CCN(c4ccnc5cc(Cl)ccc45)CC3)n2)cc1 | 10.1% |
| Cc1cc(N2CCN(c3ccnc4cc(Cl)ccc34)CC2)nc(N2CCOCC2)n1 | 55.9% |
| N#Cc1c(N)n(CCNC(=O)c2ccccc2)c2nc3ccccc3nc12 | 87.8% |
| CCCCC/C(C=C(C#N)C#N)=C/c1ccccc1 | 42.2% |
| OCCNc1nccc(N2CCN(c3ccnc4cc(Cl)ccc34)CC2)n1 | 24.2% |
| COc1ccc(Nc2c3c4c(cccc4[nH]c2=O)C(=O)c2ccccc2-3)cc1 | -19% (active) |
| O=C(Cn1cccc(Nc2ccccc2)c1=O)Nc1ccccc1 | 108% |
| Cc1cc(N2CCN(c3ccnc4cc(Cl)ccc34)CC2)nc(NC2CCCCC2)n1 | 5.36% (active) |
| O=C(COc1ccc(/C=C2\CSc3ccccc3C2=O)cc1)Nc1nccs1 | -14.2% (active) |
| CN(C)CCCNc1c2ccccc2nc2ccccc12 | 96.8% |
| COc1ccc(C2Nc3c(c(C(C)(C)C)nn3-c3ccccc3)C(=O)CS2)cc1 (stereo not drawn) | 98.5% |

Tested on: MALME-3M melanoma
Test: as above
Details: 10 µM unless noted

| SMILES | growth |
| --- | --- |
| O=C(COc1cccc(/C=C2\COc3ccc(Cl)cc3C2=O)c1)c1ccc(Cl)cc1 | 77.5% |
| Cc1cc(Nc2ccc(C)c(Cl)c2)n2nc(C(F)(F)F)nc2n1 | -15.2% (active) |
| CN(C)c1ccc(NC(=O)c2ccc(/C=C/C(=O)c3ncc[nH]3)cc2)cc1 | 87.9% |
| O=[N+]([O-])c1ccccc1/C=N\NC(=S)N/N=C/c1ccccc1[N+](=O)[O-] | 19% |
| O=C(Oc1cccnc1)c1ccsc1Nc1ccnc(C(F)(F)F)c1 | 84.9% |
| OC(c1cc2cc(Cl)c(Cl)cc2c2cc(C(F)(F)F)ccc12)C1CCCCN1 (stereo not drawn) | -17.6% (active) |
| COc1ccc(-c2cc(-c3ccc(Nc4ccnc5cc(Cl)ccc45)cc3)nc(N3CCOCC3)n2)cc1 | -39.1% (active) |
| C=C1C(=O)O[C@H]2[C@H]1CC/C(COC(=O)NCCc1ccc(OC)c(OC)c1)=C\CC[C@@]1(C)O[C@@H]21 | 63.3% |
| O=[N+]([O-])c1ccc2c(c1)Cc1cc(F)ccc1-2 | 109% |
| CN1CCN(c2nc(NCCCNc3ccnc4cc(Cl)ccc34)c3ccccc3n2)CC1 | -66.3% (active) |
| Clc1ccc2c(NCCCCNc3nc(N4CCCCC4)nc4ccccc34)ccnc2c1 | -81.8% (active) |
| NC(=NC1C2CC3CC(C2)CC1C3)Nc1ccc(I)cc1 (stereo not drawn) | -17% (active) |
| N#Cc1c(N)n(CCNC(=O)c2ccccc2)c2nc3ccccc3nc12 | 120% |
| COc1ccc(CN2c3ccccc3Sc3ccccc32)c(C(F)(F)F)c1 | 92.7% |
| CCc1c(Nc2ccccc2C)nc(N)[nH]c1=O | 102% |
| CC(=O)c1cc2c(N)c(C(=O)Nc3ccccc3)sc2nc1C | 89.2% |

| SMILES | growth |
| --- | --- |
| CCCCC/C(C=C(C#N)C#N)=C/c1ccccc1 | 95.4% |
| Cc1cc(N2CCSCC2)nc(NC2CCCC(Nc3ccnc4cc(Cl)ccc34)C2)n1 (stereo not drawn) | -86.1% (active) |
| COc1ccc(Nc2c3c4c(cccc4[nH]c2=O)C(=O)c2ccccc2-3)cc1 | 41.1% |
| O=C1/C(=C/c2ccccc2O)N=C2SCCCN12 | 95.1% |
| COc1cc2c(cc1O)CC[C@@H]1[C@@H]2CC[C@]2(C)[C@@H](OCCCN(C)C)CC[C@@H]12 | -76.1% (active) |
| CSc1ccc(SC2c3ccc(C)cc3Oc3nc(N)c(C#N)c(N)c32)cc1 (stereo not drawn) | -94% (active) |
| O=c1ccccc(-c2ccc(-c3ccco3)cc2)c1O | 15.1% |
| O=C(COc1ccc(/C=C2\CSc3ccccc3C2=O)cc1)Nc1nccs1 | 77.8% |
| CN(C)CCCNc1c2ccccc2nc2ccccc12 | 100% |
| O=C(Cc1ccc(/C=C/C(=O)c2ncc[nH]2)cc1)Nc1ccccc1 | 98.2% |
| CC/C=C\C/C=C\C[C@H]1C/C=C2/C(=O)C=C[C@@H]2C/C=C\CCC(=O)O1 | 29.6% |
| COc1cccc(-c2nc(SCC(=O)Nc3ccc(C(=O)/C=C/c4ccc(OC)c(OC)c4)cc3)[nH]c(=O)c2C#N)c1 | 97.4% |
| Cc1cc(N2CCN(C)CC2)nc(NC2CCCC(Nc3ccnc4cc(Cl)ccc34)C2)n1 (stereo not drawn) | -82.9% (active) |
| Clc1ccc2nc3nc4ccc[nH]c4cc3c2c1 | 87.2% |
| COc1ccc2c(c1)C(=O)/C(=C/c1ccccn1)CC2 | 72.7% |
| COc1ccc(C2Nc3c(c(C(C)(C)C)nn3-c3ccccc3)C(=O)CS2)cc1 (stereo not drawn) | 98% |
